Results on 36 molecules are retold here after the supplement of paper PMC12494721.

Where a name gives a salt, the structure may show the parent alone.

The first experiment concerns Klebsiella aerogenes DSM 30053. Kind of experiment: fold change of Cadaverine concentration vs plate DMSO controls (fold change (ratio)); higher = more amine produced, active = hit call of the paper (significant change in both replicates, either direction). As to conditions: 20 µM; incubation time: 27 h, anaerobic, 37 °C. Summed up:
(§1)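 In 80 µL wells, cultures of four gut bacterial strains in mGAM started at OD 0.1 before a 1:1 dilution and grew anaerobically at 37 °C for 27 h. Compounds were added to 20 µM final, except sweeteners at 50 µM final. After extraction of whole cultures with cold acetonitrile/methanol plus 0.1% formic acid and centrifugation, amines were measured by LC–triple-quadrupole MS in dynamic MRM mode against external calibration curves, with within-batch drift correction. Values give fold change over DMSO controls on the same plate, averaged across 2 biological replicates.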
For the molecule `C#C[C@]1(O)C=C[C@H]2[C@@H]3CCC4=CC(=O)CC[C@@H]4[C@H]3CC[C@@]21CC` [Gestodene], the “fold change of Cadaverine concentration” value is 0.988 (inactive).
Take `O=C(O)COc1ccc(Cl)cc1Cl`: the “fold change of Cadaverine concentration” value was 1.01 (inactive).
Take `CC1COC(Cn2cncn2)(c2ccc(Oc3ccc(Cl)cc3)cc2Cl)O1` (configuration not stated): the “fold change of Cadaverine concentration” value is 0.995 (inactive).
As for `CC(C)OC(=O)Nc1cccc(Cl)c1`, the “fold change of Cadaverine concentration” value is 1.01 (inactive).
Consider `CCOc1ccc(C(C)(C)COCc2cccc(Oc3ccccc3)c2)cc1`, for which the “fold change of Cadaverine concentration” value was 1.05 (inactive).
Turning to `COC(=O)N(OC)c1ccccc1COc1ccn(-c2ccc(Cl)cc2)n1`, the “fold change of Cadaverine concentration” value was 1 (inactive).
On the same count and under the same terms, with `CC(O)(CS(=O)(=O)c1ccc(F)cc1)C(=O)Nc1ccc(C#N)c(C(F)(F)F)c1` (configuration not stated) [Bicalutamide] the figure was 1.02 (inactive).
In the case of `CON(C)C(=O)Nc1ccc(Cl)c(Cl)c1`, the “fold change of Cadaverine concentration” value was 1 (inactive).
Turning to `C[N+]1(C)[C@@H]2CC[C@H]1C[C@@H](OC(=O)C(CO)c1ccccc1)C2` (some centres not stated) [Methylatropine nitrate], the “fold change of Cadaverine concentration” value is 1.01 (inactive).
For the molecule `COCc1cnc(C2=NC(C)(C(C)C)C(=O)N2)c(C(=O)O)c1` (configuration not stated), the “fold change of Cadaverine concentration” value is 1.06 (inactive).
Turning to `CO/N=C(/C(=O)OC)c1ccccc1CO/N=C(\C)c1cccc(C(F)(F)F)c1`, the “fold change of Cadaverine concentration” value is 1.02 (inactive).
On the same count and under the same terms, to `COC(=O)N(C(=O)N1CO[C@@]2(C(=O)OC)Cc3cc(Cl)ccc3C2=N1)c1ccc(OC(F)(F)F)cc1` belongs 1.03 (inactive); to `COc1ccc(C(CN(C)C)C2(O)CCCCC2)cc1` (configuration not stated) [Venlafaxine], 0.974 (inactive); to `C1CCc2nnnn2CC1` [Pentylenetetrazole], 0.998 (inactive).
Regarding `CC(C)CC(N(C)C)C1(c2ccc(Cl)cc2)CCC1` (configuration not stated) [Sibutramine hydrochloride], the “fold change of Cadaverine concentration” value was 0.989 (inactive).
As to `OC(c1ccccc1)(c1ccccc1)C1CCNCC1` [Azacyclonol], the “fold change of Cadaverine concentration” value is 1 (inactive).
Take `CNC(=O)Oc1cccc(/N=C/N(C)C)c1`: the “fold change of Cadaverine concentration” value was 1 (inactive).
In the case of `O=C(O)c1nc(Cl)ccc1Cl`, the “fold change of Cadaverine concentration” value is 0.983 (inactive).
`CNC(=O)c1cc(C#N)cc(C)c1NC(=O)c1cc(Br)nn1-c1ncccc1Cl`: the “fold change of Cadaverine concentration” value is 1.02 (inactive).
As to `C[N+]1([O-])[C@@H]2C[C@@H](OC(=O)[C@H](CO)c3ccccc3)C[C@H]1[C@@H]1O[C@@H]12` (some centres not stated) [Scopolamin-N-oxide hydrobromide], the “fold change of Cadaverine concentration” value was 1.01 (inactive).
Same read-out and setting: to `CCC(=O)O[C@@](Cc1ccccc1)(c1ccccc1)[C@@H](C)CN(C)C` [Levopropoxyphene napsylate] belongs 1.01 (inactive); to `CNC(=O)CSP(=S)(OC)OC`, 1.12 (inactive); to `CC(C)[N+](C)(CCC(C(N)=O)(c1ccccc1)c1ccccc1)C(C)C` [Isopropamide iodide], 0.997 (inactive).
Take `COCC(=O)N(c1c(C)cccc1C)[C@H](C)C(=O)OC`: the “fold change of Cadaverine concentration” value was 1.01 (inactive).
For the molecule `O=C1c2ccccc2C(=O)N1SC(Cl)(Cl)Cl`, the “fold change of Cadaverine concentration” value is 0.988 (inactive).
On to `O=C1C2CC=CCC2C(=O)N1SC(Cl)(Cl)Cl` (configuration not stated), for which the “fold change of Cadaverine concentration” value is 0.999 (inactive).
As for `CN(C)C(=O)Oc1cc(OC(=O)N(C)C)cc(C(O)CNC(C)(C)C)c1` (configuration not stated) [Bambuterol hydrochloride], the “fold change of Cadaverine concentration” value was 0.995 (inactive).
Same read-out and setting: with `CC(C)N(C)S(=O)(=O)NC(=O)c1cc(-n2c(=O)cc(C(F)(F)F)n(C)c2=O)c(F)cc1Cl` the figure was 0.993 (inactive).
For the molecule `CC[C@H]1CCC[C@H](O[C@H]2CC[C@H](N(C)C)[C@@H](C)O2)[C@@H](C)C(=O)C2=C[C@@H]3[C@@H](C=C(C)[C@@H]4C[C@@H](O[C@@H]5O[C@@H](C)[C@H](OC)[C@@H](OC)[C@H]5OC)C[C@@H]34)[C@@H]2CC(=O)O1.CC[C@H]1CCC[C@H](O[C@H]2CC[C@H](N(C)C)[C@@H](C)O2)[C@@H](C)C(=O)C2=C[C@H]3[C@@H]4C[C@H](O[C@@H]5O[C@@H](C)[C@H](OC)[C@@H](OC)[C@H]5OC)C[C@H]4C=C[C@H]3C2CC(=O)O1`, the “fold change of Cadaverine concentration” value is 0.992 (inactive).
In the case of `C[N+]1(C)CCCC(OC(=O)C(O)(c2ccccc2)c2ccccc2)C1` (configuration not stated) [Mepenzolate bromide], the “fold change of Cadaverine concentration” value was 1.01 (inactive).
Turning to `COc1cccc(C(=O)NN(C(=O)c2cc(C)cc(C)c2)C(C)(C)C)c1C`, the “fold change of Cadaverine concentration” value was 0.986 (inactive).
On to `Cc1cccc(C)c1NC1=NCCCS1` [Xylazine], for which the “fold change of Cadaverine concentration” value was 0.993 (inactive).
The same measure, in the same setting: with `CCN(C)C(=O)Oc1cccc([C@H](C)N(C)C)c1` [Rivastigmine] the figure was 1.03 (inactive).
`CCCCCCCCCCCCN=C(N)N`: the “fold change of Cadaverine concentration” value was 1.03 (inactive).
On the same count and under the same terms, with `CO/C=C(/C(=O)OC)c1ccccc1Oc1cc(Oc2ccccc2C#N)ncn1` the figure was 0.992 (inactive); with `O=C(O[C@H]1C[N+]2(CCCOc3ccccc3)CCC1CC2)C(O)(c1cccs1)c1cccs1` [Aclidinium bromide], 1 (inactive).

The subject of a further experiment is Ruminococcus gnavus DSM 108212. Kind of experiment: fold change of 2-Phenylethylamine concentration vs plate DMSO controls (fold change (ratio)); higher = more amine produced, active = hit call of the paper (significant change in both replicates, either direction). To be noted: 20 µM; incubation time: 27 h, anaerobic, 37 °C. Summed up: as §1
As for `C#C[C@]1(O)C=C[C@H]2[C@@H]3CCC4=CC(=O)CC[C@@H]4[C@H]3CC[C@@]21CC` [Gestodene], the “fold change of 2-Phenylethylamine concentration” value was 0.977 (inactive).
Turning to `O=C(O)COc1ccc(Cl)cc1Cl`, the “fold change of 2-Phenylethylamine concentration” value was 0.929 (inactive).
Consider `CC1COC(Cn2cncn2)(c2ccc(Oc3ccc(Cl)cc3)cc2Cl)O1` (configuration not stated), for which the “fold change of 2-Phenylethylamine concentration” value was 0.954 (inactive).
For the molecule `CC(C)OC(=O)Nc1cccc(Cl)c1`, the “fold change of 2-Phenylethylamine concentration” value was 1.06 (inactive).
Take `CCOc1ccc(C(C)(C)COCc2cccc(Oc3ccccc3)c2)cc1`: the “fold change of 2-Phenylethylamine concentration” value was 1.05 (inactive).
As for `COC(=O)N(OC)c1ccccc1COc1ccn(-c2ccc(Cl)cc2)n1`, the “fold change of 2-Phenylethylamine concentration” value was 0.888 (inactive).
`CC(O)(CS(=O)(=O)c1ccc(F)cc1)C(=O)Nc1ccc(C#N)c(C(F)(F)F)c1` (configuration not stated) [Bicalutamide]: the “fold change of 2-Phenylethylamine concentration” value is 1.04 (inactive).
In the case of `CON(C)C(=O)Nc1ccc(Cl)c(Cl)c1`, the “fold change of 2-Phenylethylamine concentration” value is 0.976 (inactive).
Take `C[N+]1(C)[C@@H]2CC[C@H]1C[C@@H](OC(=O)C(CO)c1ccccc1)C2` (some centres not stated) [Methylatropine nitrate]: the “fold change of 2-Phenylethylamine concentration” value is 0.956 (inactive).
In the case of `COCc1cnc(C2=NC(C)(C(C)C)C(=O)N2)c(C(=O)O)c1` (configuration not stated), the “fold change of 2-Phenylethylamine concentration” value was 1.43 (inactive).
Regarding `CO/N=C(/C(=O)OC)c1ccccc1CO/N=C(\C)c1cccc(C(F)(F)F)c1`, the “fold change of 2-Phenylethylamine concentration” value is 0.951 (inactive).
Consider `COC(=O)N(C(=O)N1CO[C@@]2(C(=O)OC)Cc3cc(Cl)ccc3C2=N1)c1ccc(OC(F)(F)F)cc1`, for which the “fold change of 2-Phenylethylamine concentration” value is 0.986 (inactive).
For the molecule `COc1ccc(C(CN(C)C)C2(O)CCCCC2)cc1` (configuration not stated) [Venlafaxine], the “fold change of 2-Phenylethylamine concentration” value was 1.06 (inactive).
With `C1CCc2nnnn2CC1` [Pentylenetetrazole], the “fold change of 2-Phenylethylamine concentration” value was 0.876 (inactive).
Same read-out and setting: with `CC(C)CC(N(C)C)C1(c2ccc(Cl)cc2)CCC1` (configuration not stated) [Sibutramine hydrochloride] the figure was 1 (inactive); with `OC(c1ccccc1)(c1ccccc1)C1CCNCC1` [Azacyclonol], 1.06 (inactive).
On to `CNC(=O)Oc1cccc(/N=C/N(C)C)c1`, for which the “fold change of 2-Phenylethylamine concentration” value is 0.934 (inactive).
Same read-out and setting: to `O=C(O)c1nc(Cl)ccc1Cl` belongs 1.02 (inactive); to `CNC(=O)c1cc(C#N)cc(C)c1NC(=O)c1cc(Br)nn1-c1ncccc1Cl`, 1.08 (inactive); to `C[N+]1([O-])[C@@H]2C[C@@H](OC(=O)[C@H](CO)c3ccccc3)C[C@H]1[C@@H]1O[C@@H]12` (some centres not stated) [Scopolamin-N-oxide hydrobromide], 1.13 (inactive).
`CCC(=O)O[C@@](Cc1ccccc1)(c1ccccc1)[C@@H](C)CN(C)C` [Levopropoxyphene napsylate]: the “fold change of 2-Phenylethylamine concentration” value was 1.03 (inactive).
Same read-out and setting: with `CNC(=O)CSP(=S)(OC)OC` the figure was 1.43 (inactive); with `CC(C)[N+](C)(CCC(C(N)=O)(c1ccccc1)c1ccccc1)C(C)C` [Isopropamide iodide], 0.834 (inactive); with `COCC(=O)N(c1c(C)cccc1C)[C@H](C)C(=O)OC`, 1.05 (inactive).
Still for that read-out and setting: with `O=C1c2ccccc2C(=O)N1SC(Cl)(Cl)Cl` the figure was 0.999 (inactive); with `O=C1C2CC=CCC2C(=O)N1SC(Cl)(Cl)Cl` (configuration not stated), 1.05 (inactive).
Consider `CN(C)C(=O)Oc1cc(OC(=O)N(C)C)cc(C(O)CNC(C)(C)C)c1` (configuration not stated) [Bambuterol hydrochloride], for which the “fold change of 2-Phenylethylamine concentration” value was 1.02 (inactive).
`CC(C)N(C)S(=O)(=O)NC(=O)c1cc(-n2c(=O)cc(C(F)(F)F)n(C)c2=O)c(F)cc1Cl`: the “fold change of 2-Phenylethylamine concentration” value was 0.819 (inactive).
Take `CC[C@H]1CCC[C@H](O[C@H]2CC[C@H](N(C)C)[C@@H](C)O2)[C@@H](C)C(=O)C2=C[C@@H]3[C@@H](C=C(C)[C@@H]4C[C@@H](O[C@@H]5O[C@@H](C)[C@H](OC)[C@@H](OC)[C@H]5OC)C[C@@H]34)[C@@H]2CC(=O)O1.CC[C@H]1CCC[C@H](O[C@H]2CC[C@H](N(C)C)[C@@H](C)O2)[C@@H](C)C(=O)C2=C[C@H]3[C@@H]4C[C@H](O[C@@H]5O[C@@H](C)[C@H](OC)[C@@H](OC)[C@H]5OC)C[C@H]4C=C[C@H]3C2CC(=O)O1`: the “fold change of 2-Phenylethylamine concentration” value is 0.982 (inactive).
Turning to `C[N+]1(C)CCCC(OC(=O)C(O)(c2ccccc2)c2ccccc2)C1` (configuration not stated) [Mepenzolate bromide], the “fold change of 2-Phenylethylamine concentration” value was 1.02 (inactive).
For `COc1cccc(C(=O)NN(C(=O)c2cc(C)cc(C)c2)C(C)(C)C)c1C`, the “fold change of 2-Phenylethylamine concentration” value was 0.92 (inactive).
The same measure, in the same setting: to `Cc1cccc(C)c1NC1=NCCCS1` [Xylazine] belongs 1 (inactive); to `CCN(C)C(=O)Oc1cccc([C@H](C)N(C)C)c1` [Rivastigmine], 1.18 (inactive).
In the case of `CCCCCCCCCCCCN=C(N)N`, the “fold change of 2-Phenylethylamine concentration” value was 0.893 (inactive).
Still for that read-out and setting: to `CO/C=C(/C(=O)OC)c1ccccc1Oc1cc(Oc2ccccc2C#N)ncn1` belongs 1.01 (inactive); to `O=C(O[C@H]1C[N+]2(CCCOc3ccccc3)CCC1CC2)C(O)(c1cccs1)c1cccs1` [Aclidinium bromide], 0.963 (inactive).
